This is a sample that favours compounds with a hit; in the whole collection about 4.1% have one here.
beta cell repl – induces beta-cell replication in MIN6 cells; proliferation, % at 10 µM; MIN6 cells proliferation, ATPlite luminescence, 48 h; cells starved in 0.2% serum; 100% = growth in 10% serum; 330,000 compounds, 0.29% hits; AID 2380;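 active = compounds whose signal lies at least 3.5 SD above the mean of all wells on their plate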
FAS TE block – FAS thioesterase (human) inhibition; recombinant FAS-TE, OMFH fluorogenic substrate, fluorescence endpoint; inhibition, % at 15 µM; 360,000 compounds, 0.67% hits; P49327;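 active = compounds whose normalised, plate-corrected inhibition of enzyme fluorescence in the single-dose primary screen is 50% or more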
NR3A LBD binder – modulates the human NR3A ligand-binding domain; 340,000 compounds, 2.5% hits; Tm shift relative to glycine control, % at 25 µM; NR3A LBD differential scanning fluorimetry, Tm shift; 0% = protein alone, 100% = glycine-bound protein; AID 1259313;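 active = melting temperature shift of at least 10% of the positive control shift, at one fixed dose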
p-CIP stab down – compounds decreasing mouse p/CIP protein stability. AID 1984. 290,000 compounds, 0.01% hits. Q05BA5. F442A p/CIP-EGFP cells, EGFP fluorescence, 16 h. decrease of EGFP signal, % at 10 µM;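 active = EGFP signal decrease of at least 30% at 10 µM or well 3 SD below plate mean, unless failing retest; inactive = the rest, including hits failing retest or dose response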
MPTP block – permeability transition pore inhibition. isolated mouse mitochondria, Ca2+ swelling absorbance, 30 min. inhibition, % at 10 µM. 360,000 compounds, 1.4% hits. AID 602449;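 active = inhibition of 50% or more, scaled per plate between neutral and stimulator controls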
Rh123 counter – membrane potential counter-screen of mitochondrial pore inhibitors. shares compounds with MPTP block. isolated mitochondria, Rhodamine 123 fluorescence. inhibition, % at 10 µM. 5,000 compounds, 78% hits. AID 624504; in the data active = inhibition above about 22%
MPTP swell DR – dose response confirmation of mitochondrial permeability transition pore inhibitors; 780 compounds, 58% hits; isolated mitochondria swelling, absorbance; AID 651561; shares compounds with MPTP block; IC50, µM; in the data active = IC50 below about 20 µM
MPTP counter DR – counter-screen for mitochondrial permeability transition pore inhibitors, dose response. AID 651564. IC50, µM. isolated mitochondria counterscreen, fluorescence read-out. 780 compounds, 49% hits. shares compounds with MPTP block; in the data active = IC50 below about 80 µM
Numbers stand for hits; – = inactive; · = not tested or not shown; + = active, no number.

SMILES | beta cell repl | FAS TE block | NR3A LBD binder | p-CIP stab down | MPTP block | Rh123 counter | others
CC(Cc1cccs1)NC(=O)Nc1ccc([N+](=O)[O-])cc1 (stereo not given) | – | – | – | – | 86 | 91
CN(C)c1ccc(CNc2ccc3c(c2)ncn3C)cc1 | – | · | – | – | · | ·
CCCCCCC#Cc1cncc(C(=O)NNC(=O)Nc2cc(Cl)cc(Cl)c2)c1 | – | – | 15.9 | – | 54.8 | 55.0
COc1ccc(C(=O)Nc2nc3ccc4nc(C)sc4c3s2)cc1 | – | – | – | – | – | ·
O=C(/C=C/c1cn(CC(O)CN2CCCCCC2)c2ccccc12)c1cccs1 (stereo not given) | – | – | – | – | 80.3 | –
N=c1n(CCN2CCCCC2)c2ccccc2n1CC(O)COc1ccccc1 (stereo not given) | – | – | – | – | 98.0 | – | MPTP swell DR=17.8;MPTP counter DR=67.8
CC(C)C(=O)N1CCC1(C)C(=O)Nc1cc(-c2ccccc2)nn1C (stereo not given) | · | – | · | · | – | ·
Cc1cc(S(=O)(=O)N2CCOCC2)ccc1OCC(=O)Nc1ccc(F)cc1 | – | – | – | – | – | ·
Cc1cc(NC(=O)c2cccc(S(=O)(=O)N3c4ccccc4CC3C)c2)no1 (stereo not given) | – | – | – | – | – | ·
O=C(COC(=O)c1cc(S(=O)(=O)Nc2ccccc2Cl)ccc1O)Nc1nc2ccccc2s1 | · | – | 23.8 | – | 90.4 | 77.7
CCS(=O)(=O)C1=NN2C(=N)/C(=C\c3ccc(OC(=O)c4ccco4)c(OC)c3)C(=O)N=C2S1 | – | – | – | – | – | ·
O=C(Nc1cccc([N+](=O)[O-])c1)c1ccc(CSc2ccccc2)cc1 | – | – | 30.8 | – | 77.9 | 86.3
N#CC1=C(N)NC(SCc2ccccc2)=C(C#N)C12CCCCC2 | – | – | – | – | 68.2 | 74.4
Cc1ccc(C)c(N2CCN(CC(=O)Nc3ccc([N+](=O)[O-])cc3C(=O)Nc3ccccc3F)CC2)c1 | – | – | – | – | – | ·
Cc1ccc(NCC(=O)NNC2=NCCC2)c(C)c1 | – | – | – | – | – | ·
O=[N+]([O-])c1ccc(NN=Cc2ccc3c(c2)OCO3)nc1 | · | – | – | · | – | ·
CCCCn1c(=N)n(CC(O)COc2ccccc2)c2ccccc21 (stereo not given) | – | – | – | – | 76.2 | – | MPTP swell DR=13;MPTP counter DR=35.9
Cc1ccc(S(=O)(=O)Nc2ccc(Cl)cc2O)cc1 | · | · | · | · | – | ·
CCOC(=O)[C@]12CCCC=C1N(Cc1ccco1)C(=O)[C@H](CC(=O)NCc1cccs1)C2 | · | – | · | · | – | ·
O=[N+]([O-])c1c(O)c(Cl)cc(Cl)c1Cl (tested in a mixture with another compound) | · | – | – | · | 78 | 86
N#C/C(N=Nc1ccccc1O)=N\Nc1ccccc1O | – | – | – | · | 126 | 44
COC(=O)c1cncn1Cc1ccccc1 | · | – | – | · | – | ·
COc1ccc(CNC(=O)Nc2nnc([C@@H]3C[C@H](O)[C@@H](CO)O3)s2)cc1 | · | – | · | · | – | ·
CCNc1nc(SCC(=O)Nc2ccccc2)nc(N2CCOCC2)n1 | – | – | – | – | – | ·
CC1=C(C(=O)N2CCCCCC2)CC(CC(=O)NC2CCCCC2)C(=O)N1Cc1ccc(F)cc1 (stereo not given) | · | – | · | · | – | ·
SMILES | beta cell repl | FAS TE block | NR3A LBD binder | p-CIP stab down | MPTP block | Rh123 counter | others
CC(=O)Nc1ccc(S(=O)(=O)c2ccc(N)cc2)cc1 | – | – | – | – | – | ·
O=C(Nc1cccc(C(F)(F)F)c1)Nc1ccc(N2CCCC2)c(S(=O)(=O)Nc2ccccc2Cl)c1 | – | – | 30.1 | – | 93.9 | 40.9
O=c1cc(NS(=O)(=O)c2ccccc2)nc(SCc2c(Cl)cccc2Cl)[nH]1 | – | – | – | – | – | ·
CC(C)NC(=O)Nc1ccc2c(c1)C(=O)N([C@@H](C)CO)C[C@@H](C)[C@H](CN(C)Cc1ccccc1)OCCCC[C@H](C)O2 | · | – | · | · | – | ·
CCCCC[C@@H](C)N1C[C@H](COCc2ccccc2)Oc2cc(N3CCC[C@@H]3CO)ccc2S1(=O)=O | · | – | · | · | – | ·
COc1ccc(NS(=O)(=O)c2cccc(C(=O)N3CCN(S(=O)(=O)c4ccccc4)CC3)c2)cc1 | · | – | – | · | – | ·
Cc1ccc2[nH]c(O)c(N=Nc3ccccc3C)c2c1 | – | – | – | – | 66 | – | MPTP swell DR=–;MPTP counter DR=–
O=C1C(=O)c2ccccc2C(O)=C1C1CCC(c2ccc(Cl)cc2)CC1 (stereo not given) | – | – | – | · | 102 | 93
Cc1cccc(Nc2nc(-c3c(C)nc4ccccn34)cs2)c1 | – | – | – | – | 85.7 | 76.1
CCOC(=O)c1sc(NC(=O)Nc2ccccc2Cl)cc1C | – | – | 28 | – | 72 | 60
CCn1c2ccccc2c2cc(NC(=O)CNCC3CCCO3)ccc21 (stereo not given) | – | – | – | – | 61 | – | MPTP swell DR=–;MPTP counter DR=–
O=C(c1cnccn1)N1CCCC(N2CCN(c3cccc(Cl)c3)CC2)C1 (stereo not given) | – | – | – | – | – | ·
C#CCN(C[C@H]1[C@H](OC(=O)Nc2c(C)noc2C)[C@H](OC(=O)Nc2c(C)noc2C)C[C@H]2C(=O)N(c3ccccc3)C(=O)[C@@H]12)S(=O)(=O)c1ccc(C)cc1 | · | – | · | · | – | ·
CCCN(CCC)S(=O)(=O)c1ccc(NC(=O)c2cc(C(=O)OC)cc([N+](=O)[O-])c2)cc1 | – | – | – | – | 88 | – | MPTP swell DR=11;MPTP counter DR=4.5
Cc1[nH]c2ccccc2c1/C=N/Nc1ccc(F)cc1F | · | · | · | – | · | ·
O=C(CSc1nc2ccccc2c(=O)n1-c1ccccc1F)Nc1ccc2c(c1)CCC2 | – | – | – | – | – | ·
Cc1ccc(NC(=O)c2ccc(S(=O)(=O)N3CCOCC3)cc2)cc1 | – | – | – | – | – | ·
Cc1[nH]c(=O)nc(SCc2cccc(Cl)c2)c1C#N | – | – | – | – | – | ·
C[C@H]1c2cccc(O)c2C(O)=C2C(=O)[C@]3(O)C(O)=C(C(N)=O)C(=O)[C@@H](N(C)C)[C@@H]3[C@@H](O)[C@@H]21 | – | – | – | – | 80 | –
CN[C@H](C)C(=O)NC[C@H]1O[C@@H](n2cc(C)c(=O)[nH]c2=O)C[C@@H]1O | · | – | · | · | – | ·
COc1ccc(CCNCC(=O)Nc2ccc(C)c(S(=O)(=O)N(C)C)c2)cc1 | – | – | – | – | 68 | – | MPTP swell DR=–;MPTP counter DR=74
CCCc1c(C(=O)Nc2ccc(F)cc2C)cnn1-c1ccccc1 | – | – | – | – | – | ·
Cc1[nH]nc(Nc2ccc(Br)cc2)c1[N+](=O)[O-] | – | – | – | – | 57.2 | 71.7
CCc1nc2c(OCc3ccc(Cl)cc3Cl)cccn2c1N(C)C(=O)c1ccccc1F | · | – | · | · | – | ·
CC1=NC(Nc2nc(C)c3ccccc3n2)=NC(C)(C)C1 | – | – | – | – | 50 | 45
CS(=O)(=O)c1ccc2nc(NC(=O)Nc3cccc(Cl)c3)sc2c1 | – | – | 22 | – | 89 | 59

Compound activity deposited in PubChem by Sanford-Burnham Center for Chemical Genomics.
